About 83,000 compounds went through this panel and 20% of them were active in at least one assay; those are over-represented in the sample as a whole.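 Plates (96-well) were seeded with cells, treated with compound at one concentration, and incubated for 48 hours before percent growth was determined.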 A number with no mark means an inactive call. Active and inactive are the calls of the source. How the source made its calls: active means growth percent below 10; inactive means the rest.
Tests used:
Assay in all cases: NCI-60 one-dose screen, 48 h (100 = growth as untreated, 0 = no growth, -100 = all killed)
Details in all cases: 10 µM unless noted
SR leukemia = test system: SR leukemia
RPMI-8226 leukemia = test system: RPMI-8226 leukemia
OVCAR-8 ovarian = test system: OVCAR-8 ovarian
OVCAR-5 ovarian = test system: OVCAR-5 ovarian
OVCAR-4 ovarian = test system: OVCAR-4 ovarian
SK-OV-3 ovarian = test system: SK-OV-3 ovarian
IGROV1 ovarian = test system: IGROV1 ovarian
HS 578T breast = test system: HS 578T breast
NCI/ADR-RES ovarian = test system: NCI/ADR-RES ovarian
T-47D breast = test system: T-47D breast
BT-549 breast = test system: BT-549 breast
MDA-MB-435 melanoma = test system: MDA-MB-435 melanoma
SW-620 colon = test system: SW-620 colon
MCF7 breast = test system: MCF7 breast
HCT-116 colon = test system: HCT-116 colon
HCC-2998 colon = test system: HCC-2998 colon
KM12 colon = test system: KM12 colon
OVCAR-3 ovarian = test system: OVCAR-3 ovarian

SMILES	growth (SR leukemia)	growth (RPMI-8226 leukemia)	growth (OVCAR-8 ovarian)	growth (OVCAR-5 ovarian)	growth (OVCAR-4 ovarian)	growth (SK-OV-3 ovarian)	growth (IGROV1 ovarian)	growth (HS 578T breast)	growth (NCI/ADR-RES ovarian)	growth (T-47D breast)	growth (BT-549 breast)	growth (MDA-MB-435 melanoma)	growth (SW-620 colon)	growth (MCF7 breast)	growth (HCT-116 colon)	growth (HCC-2998 colon)	growth (KM12 colon)	growth (OVCAR-3 ovarian)
COc1ccc([C@H]2c3[nH]c4ccccc4c3C[C@H]3C(=O)N(CCCCCCC(=O)NO)CC(=O)N23)cc1	16.5%	-9.73% (active)	30.3%	23.3%	54.3%	55.3%	34.3%	47.7%	58.4%	7.57% (active)	62.4%	24.6%	4% (active)	29.9%	10.4%	6.81% (active)	49.8%	–
Cc1ccsc1C(=O)CC(=O)C(F)(F)C(F)(F)C(F)(F)F	108%	101%	102%	97.4%	98.6%	–	114%	110%	107%	101%	125%	105%	103%	96.6%	109%	111%	107%	110%
CC1=C(/C=C/C(C)=C/C=C(C(=O)O)\C(C)=C\C(=O)O)C(C)(C)CCC1	95.7%	92%	99.4%	97%	115%	103%	99.2%	105%	102%	101%	100%	116%	108%	93.8%	105%	108%	110%	–
ClCCn1cnc2c(SCc3ccccc3Cl)ncnc21	-21.5% (active)	7.3% (active)	47.5%	69.6%	81.7%	46.1%	–	53.2%	54.6%	52.8%	44.1%	37.5%	28.9%	21.6%	32.8%	51.1%	34.8%	35.9%
CCN1C(=O)C(C)C=C(C)C=C1C (centres undefined)	110%	115%	102%	106%	119%	106%	106%	102%	119%	102%	124%	114%	114%	106%	112%	103%	100%	–
COc1cc(Nc2ncccc2/C=C/C(=O)c2cc(OC)c(OC)c(OC)c2)cc(OC)c1OC	9.53% (active)	52.1%	71.4%	102%	83.1%	97.4%	87.1%	99.5%	79.4%	34.1%	100%	61.4%	71.9%	9.35% (active)	60.6%	93.5%	71.1%	–
CCN(CC)CC(=O)Nc1c(C)ccc(N)c1C	151%	111%	105%	99.2%	99.1%	96.7%	95.4%	105%	99.2%	96.6%	97.2%	99.8%	104%	92.4%	84%	96.8%	114%	–
CCOC(=O)C(Cc1ccccc1)n1c(O)c(/C=N/c2ncc(Cc3ccc(Cl)cc3Cl)s2)sc1=S (centres undefined)	27.8%	-7.55% (active)	2.66% (active)	38.9%	25.6%	0.0373% (active)	37.6%	-3.53% (active)	5.71% (active)	-3.64% (active)	-1.04% (active)	17.2%	12%	3.1% (active)	1.61% (active)	16.5%	10.8%	–
CN(C)c1nc(-c2cccs2)n2nc(-c3ccc(Cl)cc3)cc2n1	58.7%	74.3%	11.8%	75.6%	-39.5% (active)	-54.2% (active)	11.9%	-2.48% (active)	38.3%	30.7%	68.7%	63.1%	56.8%	66.2%	6.95% (active)	48.9%	72.5%	–
Clc1ccc(Cl)c(N=Cc2ccc3c(c2)OCO3)c1	114%	99.9%	97.8%	103%	108%	–	114%	109%	106%	101%	96.2%	106%	107%	108%	104%	98.5%	106%	115%
Cc1ccc(C(=O)CC(=O)C(F)(F)C(F)(F)C(F)(F)F)s1	99.5%	102%	104%	96.1%	112%	104%	108%	105%	105%	108%	103%	99%	103%	105%	110%	105%	112%	–
COc1cccc(-c2nc3sccn3c2-c2ccnc(NCCN3CCCNS3(=O)=O)n2)c1	59.5%	102%	83.8%	112%	81.5%	–	75%	105%	105%	95.3%	113%	54.1%	127%	100%	74.6%	118%	103%	102%
COc1ccc(C(=O)OC2C(OC3C(O)COC(O[C@H]4C[C@H]5[C@@H]6CC=C7C[C@@H](O)CC[C@]7(C)[C@H]6CC[C@]5(C)[C@H]4[C@H](C)C(=O)CCC(C)C)C3OC(C)=O)OCC(O)C2O)cc1 (some centres undefined)	-8.55% (active)	-29.1% (active)	19.3%	21.6%	52.1%	–	28.3%	-29.3% (active)	60.1%	2.99% (active)	-8.64% (active)	-47.4% (active)	-57.3% (active)	-30.8% (active)	1.33% (active)	52.9%	24.1%	53.4%
CN(C)N1C(=O)c2c(Cl)c(Cl)c(Cl)c(Cl)c2C1=O	87.5%	97%	105%	115%	111%	106%	–	99%	101%	93%	129%	114%	108%	95.7%	101%	102%	113%	122%
Nc1c(C(=O)C[C@@H](N)CO)ccc2c1C(=O)CCO2	30.7%	19.2%	35.8%	72.8%	86.4%	–	51.4%	110%	61.2%	33.6%	41.9%	68.3%	5.93% (active)	22.5%	37.9%	-5.53% (active)	20.1%	23.5%
Cc1cccc2nc3ccccc3c(Nc3ccc(NS(C)(=O)=O)cc3)c12	-3.06% (active)	52.3%	39.8%	62.1%	77.5%	41%	43.1%	87.8%	80.8%	37.1%	81.7%	78.6%	34.2%	24.8%	31.8%	75.5%	55.5%	–
CCn1c(Cc2ccccc2Nc2c(Cl)cccc2Cl)nnc1SCC(=O)Nc1ccccc1C(F)(F)F	79.8%	76.4%	92.8%	110%	79%	96.1%	79.4%	94.9%	87.4%	47.6%	94.4%	99.5%	99.3%	86.3%	77.8%	99.9%	97.6%	–

From PubChem BioAssay (NCI)
